Rows were chosen to be rich in hits. Some 0.82% of all compounds tested hit in one or more screens of this group.
RecA splice inh: Mtb RecA intein splicing inhibition. P9WHJ3. cell-free RecA intein splicing, fluorescence. inhibition, % (test concentration not listed). 290,000 compounds, 0.75% hits; in the data active = inhibition above about 30%
FadD28 FP inh: blocks FadD28 binding to the bisubstrate probe; fluorescence polarization; inhibition, % at 12.5 µM; AID 588549; 360,000 compounds, 0.22% hits; in the data active = inhibition above about 8.5%, passing the limit was not always enough
UGM FP inh: blocks M. tuberculosis UGM enzyme | 320,000 compounds, 0.06% hits | inhibition, % at 10 µM | purified UGM, fluorescence polarization probe displacement; in the data active = inhibition above about 10%, passing the limit was not always enough
Target sequence (P9WIQ1 whole entry, looked up): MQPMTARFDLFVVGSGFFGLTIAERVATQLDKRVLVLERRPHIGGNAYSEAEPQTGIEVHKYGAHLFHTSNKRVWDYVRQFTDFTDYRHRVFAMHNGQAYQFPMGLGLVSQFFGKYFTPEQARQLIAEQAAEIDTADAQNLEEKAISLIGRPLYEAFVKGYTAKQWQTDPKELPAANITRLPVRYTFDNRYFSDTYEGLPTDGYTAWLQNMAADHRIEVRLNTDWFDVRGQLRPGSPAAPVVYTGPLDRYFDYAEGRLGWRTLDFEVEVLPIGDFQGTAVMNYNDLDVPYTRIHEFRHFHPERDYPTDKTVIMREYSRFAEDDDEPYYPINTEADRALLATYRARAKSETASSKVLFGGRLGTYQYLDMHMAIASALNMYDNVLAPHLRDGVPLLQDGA
Yp Topo-I inh: blocks Yersinia pestis topoisomerase I activity; Y. pestis Topo-I cleavage product accumulation, plate reader; activity, % at 10 µM; 360,000 compounds, 0.064% hits; AID 504884; in the data active = activity above about 50%, passing the limit was not always enough
Rv3671c protease: inhibits the M. tuberculosis serine protease Rv3671c; P9WHR9; inhibition, % at 5.96 µM; 320,000 compounds, 0.048% hits; AID 2606; in the data active = inhibition above about 38%;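 note: extracellular domain of Rv3671c used as enzyme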
BioA inh: inhibitors of Mycobacterium tuberculosis BioA enzyme. purified M. tuberculosis BioA enzyme, plate reader. 360,000 compounds, 0.096% hits. AID 602481. inhibition, % at 9.99 µM; in the data active = inhibition above about 40%
Large screens that a line does not name were inactive.

CC(C)c1ccc(/C=N/NC(=O)c2nnn(-c3nonc3N)c2CSC2=NCCS2)cc1	RecA splice inh 33.8 (no result: BioA inh)
CCCc1[nH]nc2c1C(c1ccc(OCCN3CCOCC3)c(OC)c1)C(C#N)=C(N)O2 (centres undefined)	RecA splice inh 32
O=C(O)COc1ccc(Br)cc1CP(=O)(c1ccccc1)c1ccccc1	none (no result: BioA inh)
CCN(CC)C(=O)c1ccc2c(c1)C1C=CCC1C(C(=O)O)N2 (centres undefined)	FadD28 FP inh 12.3 (no result: Rv3671c protease)
Nc1nonc1-n1nnc(C(=O)N/N=C/c2ccc(Br)cc2)c1CSC1=NCCS1	RecA splice inh 31.5 (no result: UGM FP inh)
CCOC(=O)Cn1c(S(=O)(=O)Cc2cccc(F)c2)nc(-c2ccccc2)c1-c1ccccc1	none
CC1CCCCC1NC(=O)NC(=O)CCl (centres undefined)	RecA splice inh 34 (no result: BioA inh)
CC1(C)CC(C(CCN(Cc2ccccc2)C(=O)c2ccco2)c2ccc(F)cc2)CCO1 (centres undefined)	RecA splice inh 35.4
COc1cc(/C=C2\CCCc3c2nc2ccccc2c3C(=O)O)cc(Br)c1O	FadD28 FP inh 12.3
CCN(CC)c1ccc(/C=C2/C(=O)c3ccc(C(=O)O)cc3C2=O)cc1	FadD28 FP inh 18 (no result: RecA splice inh, BioA inh)
CCOc1ccc(-c2[nH]nc3c2C(c2cccnc2)C(C#N)=C(N)O3)cc1 (centres undefined)	none (no result: RecA splice inh)
O=C(c1ccco1)N(CCC(c1ccccc1)c1ccco1)Cc1ccc(F)cc1 (centres undefined)	none
CCc1[nH]nc2c1C(c1cccnc1)C(C#N)=C(N)O2 (centres undefined)	RecA splice inh 45
O=C(Nc1ccc(-c2cn3ccsc3n2)cc1)C1CC1	none
C[C@@H]1CN([C@@H](C)CO)S(=O)(=O)c2ccc(-c3cncnc3)cc2O[C@@H]1CN(C)Cc1cccnc1	none (no result: RecA splice inh, FadD28 FP inh, UGM FP inh, Yp Topo-I inh, Rv3671c protease)
CCOC(=O)N1CCC2(CC1)C(C#N)=C(N)OC1=C2C(=O)CC(C)(C)C1	none (no result: BioA inh)
CCCNC(=O)Nc1ccc2c(c1)C(=O)N(C)C[C@H](OC)[C@H](C)CN(C(=O)C1CC1)[C@@H](C)CO2	none (no result: RecA splice inh, FadD28 FP inh, UGM FP inh, Yp Topo-I inh, Rv3671c protease)
O=C1CCn2c1c(O)c1ccccc1c2=O	none (no result: RecA splice inh, UGM FP inh, Rv3671c protease, BioA inh)
Cc1cccc(NC(=O)NNC(=O)c2ccc3ccccc3c2O)c1	FadD28 FP inh 8.5 (no result: Rv3671c protease)
Cc1ccccc1S(=O)(=O)N(C)C[C@H]1OCc2ccccc2-c2c(n(C)c3ccccc23)C(=O)N([C@@H](C)CO)C[C@@H]1C	none (no result: RecA splice inh, FadD28 FP inh, UGM FP inh, Yp Topo-I inh, Rv3671c protease)
N#C/C(=C/c1ccc2c(c1)OCO2)C(=O)Nc1ccc(O)cc1	RecA splice inh 59
Cc1cccc(C)c1NC(=O)COC(=O)c1c2c(nc3ccccc13)/C(=C\c1ccc3c(c1)OCO3)CCC2	UGM FP inh 19.0 (no result: RecA splice inh, BioA inh)
COC(=O)c1[nH]c2ccc(Cl)cc2c1NC(=O)c1ccccc1[N+](=O)[O-]	none (no result: BioA inh)
CCOc1ccc(N2C(=O)C(Cl)=C(N3CCOCC3)C2=O)cc1	none (no result: RecA splice inh)
CCCNC(=O)N(C)C[C@@H]1Oc2ncc(C3=CCCC3)cc2C(=O)N([C@H](C)CO)C[C@H]1C	none (no result: RecA splice inh, FadD28 FP inh, UGM FP inh, Yp Topo-I inh, Rv3671c protease)
COC(=O)CCCC1=CC2=C(c3ccccc3)C(=O)C(C)(OC(=O)C3CCCC3)C(=O)C2=CN1CCCCO (centres undefined)	RecA splice inh 39
Clc1ccc2nnnc(-c3ccccc3)c2c1	RecA splice inh 56 (no result: BioA inh)
Cc1ccc(CSCCNC(=O)c2ccc(NS(C)(=O)=O)cc2)cc1	FadD28 FP inh 15
O=c1c2ccccc2nc2n1CCC2	RecA splice inh 51 (no result: BioA inh)
O=C(O)COc1ccc(Br)cc1C(c1c(C(=O)O)[nH]c2ccccc12)c1c(C(=O)O)[nH]c2ccccc12	FadD28 FP inh 28.0 (no result: RecA splice inh)
CC1CCCC(NC(=O)NC(=O)CCl)C1C (centres undefined)	RecA splice inh 48 (no result: BioA inh)
C[C@@H]1CN([C@H](C)CO)C(=O)c2cc(NS(=O)(=O)c3cn(C)cn3)ccc2O[C@@H]1CN(C)C(=O)Nc1ccc2c(c1)OCO2	none (no result: RecA splice inh, FadD28 FP inh, UGM FP inh, Yp Topo-I inh, Rv3671c protease)
COc1cc(Br)c(C2C(C#N)=C(N)Oc3n[nH]c(-c4cccnc4)c32)cc1OC (centres undefined)	RecA splice inh 57 (no result: BioA inh)
CCOC(=O)CSc1nc2ccccc2c(=O)n1CC	none
Nc1nnc(SCCCOc2ccc(F)cc2)s1	FadD28 FP inh 13
CNC[C@H]1Oc2cc(-c3cccc(C(=O)N(C)C)c3)ccc2S(=O)(=O)N([C@@H](C)CO)C[C@H]1C	none (no result: RecA splice inh, FadD28 FP inh, UGM FP inh, Yp Topo-I inh, Rv3671c protease)
Oc1ccccc1Oc1c(F)c(F)nc(N2CCCC2)c1F	FadD28 FP inh 20.8
O=C1CCC(=O)c2ccc3c4c(ccc1c24)CC3	none (no result: RecA splice inh, UGM FP inh, Rv3671c protease)

High-throughput results: PubChem BioAssay, several laboratories
